Experimental data taken from ChEMBL document CHEMBL3988442, “University of Dundee, Small-Polar-MMV Screening Library” (2021).
For part of these data: Entries with a potency or affinity are not part of this list.

Columns and labels:
Parameters in all cases: scale not given: direction of the effect not stated beside the values
[1] = target: Protein translocase subunit SecA (Escherichia coli (strain K12)) (UniProt P10408); test: Assay to Identify E. coli SecA ATPase Inhibitors; type: functional; details: 30 µM
Chain of Protein translocase subunit SecA (Escherichia coli (strain K12)) (P10408 whole entry): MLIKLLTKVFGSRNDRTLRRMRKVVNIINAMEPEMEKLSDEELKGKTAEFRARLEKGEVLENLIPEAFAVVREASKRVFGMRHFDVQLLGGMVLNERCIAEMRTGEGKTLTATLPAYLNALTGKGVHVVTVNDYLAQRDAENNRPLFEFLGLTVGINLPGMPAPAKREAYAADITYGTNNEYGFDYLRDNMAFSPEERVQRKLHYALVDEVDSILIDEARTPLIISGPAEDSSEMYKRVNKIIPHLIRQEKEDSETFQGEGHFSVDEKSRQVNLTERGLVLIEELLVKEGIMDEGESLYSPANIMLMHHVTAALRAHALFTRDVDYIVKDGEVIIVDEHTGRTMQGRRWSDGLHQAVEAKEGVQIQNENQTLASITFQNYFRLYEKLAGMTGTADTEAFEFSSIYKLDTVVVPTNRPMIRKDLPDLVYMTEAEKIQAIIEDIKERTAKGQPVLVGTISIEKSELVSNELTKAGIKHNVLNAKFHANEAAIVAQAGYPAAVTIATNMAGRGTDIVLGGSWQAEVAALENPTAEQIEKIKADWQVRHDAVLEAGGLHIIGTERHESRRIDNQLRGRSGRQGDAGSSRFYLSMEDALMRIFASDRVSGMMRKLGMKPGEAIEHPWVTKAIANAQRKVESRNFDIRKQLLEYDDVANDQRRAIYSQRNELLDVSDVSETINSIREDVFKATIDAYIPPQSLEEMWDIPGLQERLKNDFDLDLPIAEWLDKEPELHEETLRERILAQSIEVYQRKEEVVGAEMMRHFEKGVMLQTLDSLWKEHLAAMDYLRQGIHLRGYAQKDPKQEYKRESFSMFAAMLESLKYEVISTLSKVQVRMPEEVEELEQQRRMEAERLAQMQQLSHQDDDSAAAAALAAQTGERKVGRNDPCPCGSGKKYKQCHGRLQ

[2] = target: T1, Ubiquitin-activating enzyme e1, putative (Leishmania donovani (strain BPK282A1)) (UniProt E9BSI1); test: Leishmania donovani Ubiquitin Activating Enzyme (LdE1); type: functional; details: 30 µM
T1 sequence (whole entry): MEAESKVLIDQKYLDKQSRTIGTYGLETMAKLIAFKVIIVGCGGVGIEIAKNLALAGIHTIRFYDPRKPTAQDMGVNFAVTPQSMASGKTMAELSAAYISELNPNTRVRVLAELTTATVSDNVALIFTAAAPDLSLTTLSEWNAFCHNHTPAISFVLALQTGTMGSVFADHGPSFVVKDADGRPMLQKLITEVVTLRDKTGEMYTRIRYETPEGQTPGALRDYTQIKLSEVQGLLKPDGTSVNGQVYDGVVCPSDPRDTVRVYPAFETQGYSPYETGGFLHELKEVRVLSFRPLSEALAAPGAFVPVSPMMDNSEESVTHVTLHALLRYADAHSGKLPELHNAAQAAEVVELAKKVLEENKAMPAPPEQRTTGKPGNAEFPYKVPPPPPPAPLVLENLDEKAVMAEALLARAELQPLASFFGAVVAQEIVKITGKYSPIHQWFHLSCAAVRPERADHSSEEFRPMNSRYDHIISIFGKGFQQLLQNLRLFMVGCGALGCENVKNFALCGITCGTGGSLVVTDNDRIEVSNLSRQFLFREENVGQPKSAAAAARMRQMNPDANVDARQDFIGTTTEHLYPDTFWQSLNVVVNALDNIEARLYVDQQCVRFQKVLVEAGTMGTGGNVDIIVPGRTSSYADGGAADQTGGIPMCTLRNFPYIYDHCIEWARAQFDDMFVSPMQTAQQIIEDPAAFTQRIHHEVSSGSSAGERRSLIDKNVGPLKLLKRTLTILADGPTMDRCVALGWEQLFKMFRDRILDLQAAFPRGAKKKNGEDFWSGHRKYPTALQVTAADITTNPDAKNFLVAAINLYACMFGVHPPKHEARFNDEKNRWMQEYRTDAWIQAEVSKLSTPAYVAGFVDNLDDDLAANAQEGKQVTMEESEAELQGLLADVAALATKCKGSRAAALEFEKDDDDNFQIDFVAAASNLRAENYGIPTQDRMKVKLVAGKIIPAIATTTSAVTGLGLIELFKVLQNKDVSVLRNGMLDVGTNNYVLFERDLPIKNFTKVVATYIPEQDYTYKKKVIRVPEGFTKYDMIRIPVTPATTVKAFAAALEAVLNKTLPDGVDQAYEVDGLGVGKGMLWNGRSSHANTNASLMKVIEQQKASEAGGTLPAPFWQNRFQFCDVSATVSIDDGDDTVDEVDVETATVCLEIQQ

[3] = target: AMP-activated protein kinase, AMPK (Homo sapiens) (UniProt P54646+O43741+P54619+Q9UGJ0+Q9Y478+Q13131+Q9UGI9); test: AMP-dependent Kinase enzyme assay. An in vitro enzyme assay that detects ADP turnover that is directly proportional to AMPK activity. This uses naive AMPK that is activated during the assay with MK-8722; type: functional; details: 30 µM
[4] = target: Sialic acid-binding Ig-like lectin 9 (Homo sapiens) (UniProt Q9Y336); test: Hs-Siglec9 ALPHAscreen SOP 20170721; details: 10 µM
Chain of Sialic acid-binding Ig-like lectin 9 (Homo sapiens) (Q9Y336 whole entry): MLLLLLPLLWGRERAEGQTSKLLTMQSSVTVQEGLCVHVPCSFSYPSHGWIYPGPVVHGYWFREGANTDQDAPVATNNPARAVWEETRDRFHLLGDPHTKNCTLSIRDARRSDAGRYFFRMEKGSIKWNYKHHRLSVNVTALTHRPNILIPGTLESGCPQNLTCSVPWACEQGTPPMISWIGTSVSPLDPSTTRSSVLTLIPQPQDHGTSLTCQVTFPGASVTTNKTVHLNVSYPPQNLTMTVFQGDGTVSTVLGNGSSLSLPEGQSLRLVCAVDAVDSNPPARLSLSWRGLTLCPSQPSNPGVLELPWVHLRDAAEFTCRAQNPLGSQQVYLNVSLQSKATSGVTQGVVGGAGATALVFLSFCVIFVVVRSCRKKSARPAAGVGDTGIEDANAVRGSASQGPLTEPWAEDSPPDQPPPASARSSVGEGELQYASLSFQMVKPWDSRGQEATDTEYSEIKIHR

Trypanosoma cruzi = test: Trypanosoma cruzi phosphomannomutase and mannose-1-phosphate guanylyltransferase assay; type: functional; details: 10 µM
[5] = target: T2, Arginase-2, mitochondrial (Homo sapiens) (UniProt P78540); test: in vitro enzyme assay to detect the production of urea directly proportional to the activity of Arginase II; type: functional; details: 33.3 µM; also: in the data most compounds retested in dose-response had high values
T2 sequence (whole entry): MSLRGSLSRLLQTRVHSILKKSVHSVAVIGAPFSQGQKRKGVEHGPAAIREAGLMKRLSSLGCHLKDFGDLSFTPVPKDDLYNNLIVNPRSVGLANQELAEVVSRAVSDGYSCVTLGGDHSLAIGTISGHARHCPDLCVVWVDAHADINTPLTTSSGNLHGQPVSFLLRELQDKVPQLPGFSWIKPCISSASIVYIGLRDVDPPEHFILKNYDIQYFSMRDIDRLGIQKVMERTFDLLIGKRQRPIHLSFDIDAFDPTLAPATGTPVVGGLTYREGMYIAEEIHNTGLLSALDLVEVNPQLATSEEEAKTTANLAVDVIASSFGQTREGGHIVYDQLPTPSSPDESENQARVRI

[6] = target: T3, Proteasome subunit beta (Trypanosoma cruzi) (UniProt O96673); test: Trypanosoma cruzi proteasome chymotrypsin-like activity (TcProtChymo) assay.; also: in the data most compounds retested in dose-response had high values; type: functional; details: 9.37 µM
T3 sequence (whole entry): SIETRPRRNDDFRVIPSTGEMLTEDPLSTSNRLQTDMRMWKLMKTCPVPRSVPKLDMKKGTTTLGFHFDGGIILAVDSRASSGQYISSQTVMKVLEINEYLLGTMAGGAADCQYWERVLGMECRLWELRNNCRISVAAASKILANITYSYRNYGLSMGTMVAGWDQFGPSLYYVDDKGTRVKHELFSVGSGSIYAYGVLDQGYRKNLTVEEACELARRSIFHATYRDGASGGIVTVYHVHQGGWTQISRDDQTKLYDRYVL

Homo sapiens = species: Homo sapiens; test: To identify inhibition of the IFN signalling (Jak-Stat) pathway via expression of an eGFP reporter gene under the control of an IFN-stimulated response element (ISRE) containing MxA promoter.; type: functional; details: 30 µM
[7] = target: T4, Tyrosyl-tRNA synthetase, putative (Trypanosoma cruzi (strain CL Brener)) (UniProt Q4DSP6); test: Trypanosoma cruzi tyrosyl tRNA synthetase (TcYRS) _High Tyrosine SOP; type: functional; details: 30 µM; also: in the data most compounds retested in dose-response had high values
T4 sequence (whole entry): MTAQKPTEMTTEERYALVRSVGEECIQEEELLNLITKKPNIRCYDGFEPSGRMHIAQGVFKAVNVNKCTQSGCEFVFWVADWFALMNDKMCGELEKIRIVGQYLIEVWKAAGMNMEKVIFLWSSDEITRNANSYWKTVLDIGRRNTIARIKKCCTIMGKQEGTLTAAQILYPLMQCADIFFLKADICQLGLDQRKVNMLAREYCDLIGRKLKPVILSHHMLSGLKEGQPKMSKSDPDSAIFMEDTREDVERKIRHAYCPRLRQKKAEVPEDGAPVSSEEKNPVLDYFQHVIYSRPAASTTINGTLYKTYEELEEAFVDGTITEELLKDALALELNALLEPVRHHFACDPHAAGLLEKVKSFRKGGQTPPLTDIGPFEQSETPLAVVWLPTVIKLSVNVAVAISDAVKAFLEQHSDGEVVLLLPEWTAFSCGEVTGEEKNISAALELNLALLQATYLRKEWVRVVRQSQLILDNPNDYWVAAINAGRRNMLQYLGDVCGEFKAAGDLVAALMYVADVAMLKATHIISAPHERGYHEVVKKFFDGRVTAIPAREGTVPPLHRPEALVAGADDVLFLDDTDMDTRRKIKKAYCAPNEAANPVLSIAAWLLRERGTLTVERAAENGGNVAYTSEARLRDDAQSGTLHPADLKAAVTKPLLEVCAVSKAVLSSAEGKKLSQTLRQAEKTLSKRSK

[8] = target: T4, Tyrosyl-tRNA synthetase, putative (Trypanosoma cruzi (strain CL Brener)); test: Trypanosoma cruzi tyrosyl tRNA synthetase (TcYRS) SOP; type: functional; details: 30 µM
[9] = target: Chromo domain-containing protein 1 (Saccharomyces cerevisiae (strain ATCC 204508 / S288c) (Baker's yeast)) (UniProt P32657); test: ScCHD-1 Enzyme Inhibition Assay; type: functional; details: 30 µM; also: in the data most compounds retested in dose-response had high values
Chain of Chromo domain-containing protein 1 (Saccharomyces cerevisiae (strain ATCC 204508 / S288c) (Baker's yeast)) (P32657 whole entry, the tested form may be a part): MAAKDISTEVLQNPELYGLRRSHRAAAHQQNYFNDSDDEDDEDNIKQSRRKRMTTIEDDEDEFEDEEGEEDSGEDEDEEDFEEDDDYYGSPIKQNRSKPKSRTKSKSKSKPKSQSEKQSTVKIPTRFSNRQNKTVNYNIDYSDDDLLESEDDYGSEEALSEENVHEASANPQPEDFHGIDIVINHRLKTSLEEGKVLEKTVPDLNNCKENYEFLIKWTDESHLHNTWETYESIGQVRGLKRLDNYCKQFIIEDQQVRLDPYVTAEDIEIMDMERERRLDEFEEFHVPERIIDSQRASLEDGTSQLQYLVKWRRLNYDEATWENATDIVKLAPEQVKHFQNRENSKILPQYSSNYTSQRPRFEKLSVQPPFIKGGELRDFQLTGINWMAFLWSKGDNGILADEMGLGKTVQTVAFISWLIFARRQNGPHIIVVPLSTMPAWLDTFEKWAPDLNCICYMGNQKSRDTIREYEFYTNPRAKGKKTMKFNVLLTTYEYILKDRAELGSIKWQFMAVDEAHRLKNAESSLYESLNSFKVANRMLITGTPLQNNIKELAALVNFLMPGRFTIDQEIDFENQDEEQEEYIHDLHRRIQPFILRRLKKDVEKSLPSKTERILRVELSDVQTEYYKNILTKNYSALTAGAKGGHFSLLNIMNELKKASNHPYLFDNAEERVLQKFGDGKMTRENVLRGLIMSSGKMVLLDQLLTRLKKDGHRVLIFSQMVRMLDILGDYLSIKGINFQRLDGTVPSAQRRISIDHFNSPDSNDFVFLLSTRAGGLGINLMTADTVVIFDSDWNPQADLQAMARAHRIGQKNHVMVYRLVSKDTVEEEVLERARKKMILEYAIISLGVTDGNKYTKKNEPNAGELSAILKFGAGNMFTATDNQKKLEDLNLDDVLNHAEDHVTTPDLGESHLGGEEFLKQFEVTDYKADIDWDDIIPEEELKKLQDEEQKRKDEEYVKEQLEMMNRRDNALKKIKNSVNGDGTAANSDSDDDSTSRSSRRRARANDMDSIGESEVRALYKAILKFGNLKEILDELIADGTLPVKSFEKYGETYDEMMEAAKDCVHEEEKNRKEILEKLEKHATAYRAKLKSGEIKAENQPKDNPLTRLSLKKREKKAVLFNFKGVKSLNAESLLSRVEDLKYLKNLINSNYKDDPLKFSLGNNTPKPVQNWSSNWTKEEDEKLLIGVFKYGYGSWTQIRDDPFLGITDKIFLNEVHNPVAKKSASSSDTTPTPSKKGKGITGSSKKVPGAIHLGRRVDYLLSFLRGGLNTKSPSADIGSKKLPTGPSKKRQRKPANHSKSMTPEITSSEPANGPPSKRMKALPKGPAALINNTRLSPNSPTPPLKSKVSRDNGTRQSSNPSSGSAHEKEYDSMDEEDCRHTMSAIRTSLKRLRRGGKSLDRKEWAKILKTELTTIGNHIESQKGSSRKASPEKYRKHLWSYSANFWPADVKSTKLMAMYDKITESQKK

Structure (SMILES) | Percent Effect [1] | Percent Effect [2] | Percent Effect [3] | Percent Effect [4] | Percent Effect (Trypanosoma cruzi) | Percent Effect [5] | Percent Effect [6] | Percent Effect (Homo sapiens) | Percent Effect [7] | Percent Effect [8] | Percent Effect [9]
Cc1ccc(NC2CCN(C(=O)c3cccn3C)CC2)nn1 | -10.3% | 7.79% | -16.9% | 19.7% | 11.2% | 2.85% | 18.4% | 26.6% | 10.7% | 24.4% | -12.9%
O=C(CCn1ccc2cc(Br)ccc21)NCc1ccc(C(=O)O)cc1 | -5.12% | 2.63% | 11.6% | 0.438% | -3.02% | -3.55% | 16.2% | 10.9% | -6.38% | -10.4% | -1.59%
O=C(NCC1CCCO1)c1c(-n2cnnn2)sc2c1CCC2 (stereo unspecified) | -5.27% | 5.26% | 6.31% | -1.47% | -2.82% | 3.55% | 17.6% | -12.3% | 3.19% | 7.79% | -4.34%
CS(=O)(=O)c1ccc(CNC(=O)N2CCC(c3ccccc3)CC2)cc1 | -1.75% | 7.59% | 0.598% | -2.13% | -5.76% | 3.42% | 5% | 8.31% | -3.45% | 1.27% | -6.29%
O=C(C(CNCc1ccsc1)c1ccccc1)N1CCOCC1 (stereo unspecified) | -5.96% | 5.2% | -2.02% | 3.85% | 1.87% | 5.52% | 6.49% | -32.4% | 1.07% | 1.24% | 1.41%
COc1cccc2cc(CNC(C)(C)C(=O)N3CCC(O)CC3)oc12 | -4.3% | 5.06% | -3.21% | -2.38% | 7.08% | -0.76% | -6.14% | -31.3% | 6.4% | 3.8% | -3.05%
CS(=O)(=O)N1CCc2c(cccc2NC(=O)CC(F)(F)F)C1 | -3.17% | 5.26% | 4.53% | -1.3% | -2.04% | 0% | 11.8% | -9.3% | 4.25% | 10.4% | -6.43%
Cn1nc2c(cc1=O)CN(CC(=O)Nc1ccc(Cl)cn1)CC2 | -3.42% | 18.1% | -417% | 5.46% | -0.291% | -1.32% | 12.3% | -2.31% | -2.1% | -5.13% | -1.83%
CCN1CCN(C(=O)c2cc(C(=O)OC)nn2-c2ccccc2)CC1 | -1.39% | 18.4% | 3.57% | -5.6% | -5.26% | 11.5% | 15.2% | 20.6% | 7.35% | 7.32% | -8.31%
Cc1ccc(CN2C[C@@H]3COC[C@H](C(=O)N4CCCCO4)[C@@H]3C2)o1 | -1.82% | 13.3% | 7.57% | 2.5% | 1.57% | -1.17% | 4.32% | 0.512% | 7.45% | 19.2% | -3.93%
CC(C)c1noc(CCCC(=O)N2CCN(Cc3ccncc3)CC2)n1 | -2.42% | 22.8% | -9.61% | -9.55% | 3.87% | -6.84% | 12.2% | 11.6% | 5.42% | 21.5% | -6.65%
O=C(c1cccc(Cl)c1)N1CC[C@H]2[C@H]1CCN2CC1CCOCC1 | -2.38% | 0% | 10.3% | 0.0847% | 0.197% | 1.17% | 9.78% | -5.51% | 4.25% | 3.85% | -5.25%
COc1ccc(CN2CCc3ncnc(C4CCOC4)c3CC2)cc1 (stereo unspecified) | -3.47% | 5.33% | -1.49% | -6.97% | 5.41% | -40.3% | 5.13% | 13.6% | 0% | 7.5% | -7.3%
CC(Cn1ccnc1)NC(=O)C1(c2ccc3c(c2)OCCO3)CCCC1 (stereo unspecified) | -1.6% | 20.2% | -9.88% | -5.21% | 1.79% | -2.66% | 15.2% | 10.3% | 6.4% | 24.1% | -7.42%
Cc1cnn(CC2CN(Cc3nnc(C4CC4)o3)CCO2)c1 (stereo unspecified) | -7.99% | 5.41% | 87.3% | 7.35% | -4.18% | -4.99% | -1.26% | 8.17% | 1.98% | 3.66% | 7.2%
Cc1cnn(CC2CN(Cc3nccn3C)CCO2)c1 (stereo unspecified) | -2.86% | 5.41% | -4.03% | 2.01% | -1.95% | 3.14% | 1.44% | 8.74% | 6.93% | 11% | -1.23%
CCN(CC)Cc1ccc(C(=O)N2CCCCC2Cn2cccn2)o1 (stereo unspecified) | -1.67% | -5.41% | 0.822% | 4.06% | -0.0929% | -1.29% | 3.23% | 2.84% | 0% | 1.22% | 0.882%
CN(CCN1CCCCCC1)C(=O)c1cc(CN2CCC(O)CC2)on1 | -4.14% | 2.74% | -1.87% | -2.01% | 2.74% | 0.909% | 13.3% | -3.45% | 8.6% | 15% | -2.4%
COc1ccc(F)cc1C(C)NC(=O)Nc1nnc(C)s1 (stereo unspecified) | -1.41% | 10.8% | -8.69% | 27.9% | 4.99% | 13.7% | 9.7% | 17.2% | 5.38% | 16.1% | 3.4%
CC(C)COC(C)C(=O)NCc1cc(F)cc(F)c1 (stereo unspecified) | -1.7% | 2.6% | 8.53% | 10.1% | 1.47% | 2.32% | -0.728% | 21.9% | 2.86% | 2.35% | -5.87%
Cc1nc(COC[C@@H]2CC[C@H]3[C@H](CCN3c3ncccn3)O2)cs1 | -0.526% | 0% | -0.411% | 3.43% | -0.394% | 4.89% | 15.2% | 8.36% | 4.25% | 1.28% | 2.8%
